Records with an inconclusive call do not appear. The source made the active and inactive calls. Unless noted, calls come from the whole dose curve; as a rule, active = well fitted curve in the direction sought with a large enough effect in the repeat runs; inconclusive = weak or mixed curves; inactive = no such curve, though single readings can be large; an effect the other way counts as inactive or inconclusive.
How the values were obtained:
[1] = qHTS assay to identify aromatase inhibitors - cell viability counter screen (AID 743084);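 note: cells stimulated with testosterone during compound exposure; nearly all actives have a fitted effect of over 55% in size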
[2] = molecular target: Aryl hydrocarbon receptor (Homo sapiens) (UniProt P35869); test: qHTS assay to identify small molecule that activate the aryl hydrocarbon receptor (AhR) signaling pathway (AID 743085);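 note: HG2L7.5c1 human HepG2 liver cells with stably integrated DRE-driven firefly reporter; series mostly up to about 70 µM; nearly all actives have a fitted effect of over 15% in size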
In short: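 Cell line HG2L7.5c1 (human hepatoma, 20× DRE-luc). Plated, 5 h 37C, compound/DMSO added, 24 h 37C. CellTiter-Fluor 30 min 37C → fluorescence; then ONE-Glo 30 min RT → luminescence.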

[3] = qHTS assay to identify small molecule that activate the aryl hydrocarbon receptor (AhR) signaling pathway - cell viability counter screen (AID 743086);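 note: HepG2 liver cells carrying the AhR DRE luciferase reporter; series mostly up to about 70 µM; nearly all actives have a fitted effect of over 45% in size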
In short: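 HepG2-AhR-luc (HG2L7.5c1) cells, 4000/well, treated 24 h at 37 C with compound; viability measured as CellTiter-Fluor fluorescence after 30 min in the same wells as the luciferase read.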

[4] = molecular target: Peroxisome proliferator-activated receptor gamma (Homo sapiens) (UniProt P37231); test: qHTS assay to identify small molecule agonists of the peroxisome proliferator-activated receptor gamma (PPARg) signaling pathway (AID 743094; active = well fitted activation curve with a large enough effect in the signal ratio in the repeat runs, not every such curve was filed as active; the % refers to the signal ratio)
In short: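 Beta-lactamase FRET fluorescence was the read-out after a 1 h room-temperature substrate step, following 17 h compound treatment at 37C of HEK293H cells expressing a UAS-driven bla reporter responsive to PPARg.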

[5] = molecular target: Peroxisome proliferator-activated receptor gamma (Homo sapiens) (UniProt P37231); test: qHTS assay to identify small molecule antagonists of the peroxisome proliferator-activated receptor gamma (PPARg) signaling pathway (AID 743191; calls by dose curve; note: series mostly up to about 63 µM; nearly all actives have a fitted effect of over 30% in size)
In short: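 GeneBLAzer PPARg UAS-bla HEK293H cells, 5 h post-plating, exposed to compounds 17 h at 37C. LiveBLAzer B/G FRET substrate added for 1 h at room temperature; beta-lactamase reporter read by fluorescence intensity.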

[6] = qHTS assay to identify small molecule antagonists of the peroxisome proliferator-activated receptor gamma (PPARg) signaling pathway - cell viability counter screen (AID 743194); note: nearly all actives have a fitted effect of over 55% in size
In short: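 Cytotoxicity counter screen in PPARg-bla HEK293H cells, same wells as reporter assay. Compounds plus 50 nM rosiglitazone (final) for 17 h at 37 C, then viability read by CellTiter-Glo luminescence.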

[7] = qHTS assay for small molecule agonists of the antioxidant response element (ARE) signaling pathway - cell viability counter screen (AID 743203; calls by dose curve; note: nearly all actives have a fitted effect of over 55% in size)
In short: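 HepG2 cells carrying ARE-driven beta-lactamase; 2,000 cells/well; 5 hrs plating; compound pinned from DMSO; 16 hrs 37C/5% CO2; CellTiter-Glo added; 30 min RT; luminescence.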

[8] = qHTS assay for small molecule activators of the heat shock response signaling pathway - cell viability counter screen (AID 743209); note: nearly all actives have a fitted effect of over 50% in size
In short: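 Luminescence from CellTiter-Glo, added after the beta-lactamase FRET read, gave the viability signal. Cells were HSE-bla HeLa treated with DMSO-dissolved compounds for 5 h at 37 C following overnight plating.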

[9] = qHTS assay for small molecule activators of the heat shock response signaling pathway (AID 743210; active = well fitted activation curve with a large enough effect in the signal ratio in the repeat runs, with a control signal flat, not every such curve was filed as active; the % refers to the signal ratio;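 note: HeLa cells with beta-lactamase reporter driven by heat shock elements; series mostly up to about 63 µM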)
In short: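 Quantitative high-throughput format using an engineered HeLa line in which heat shock response elements drive beta-lactamase; after 5 h with compound, cells received a B/G FRET substrate and fluorescence was read.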

[10] = qHTS assay to identify small molecule agonists of the peroxisome proliferator-activated receptor delta (PPARd) signaling pathway - cell viability counter screen (AID 743211); note: nearly all actives have a fitted effect of over 55% in size
In short: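 HEK293H PPARd-bla, 3000 cells/well; 5 h preincubation 37C/5% CO2; cpd in DMSO, 17 h 37C; B/G FRET substrate 2 h RT; CellTiter-Glo 30 min RT, luminescence.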

[11] = molecular target: Peroxisome proliferator-activated receptor delta (Homo sapiens) (UniProt Q03181); test: qHTS assay to identify small molecule agonists of the peroxisome proliferator-activated receptor delta (PPARd) signaling pathway (AID 743212; calls by dose curve)
In short: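 Quantitative high-throughput agonist screen in a HEK293H beta-lactamase reporter line under UAS control. Compounds in DMSO, at 37 C. Fluorescence read after 2 h with FRET substrate at room temperature.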

[12] = qHTS assay to identify small molecule antagonists of the peroxisome proliferator-activated receptor delta (PPARd) signaling pathway - cell viability counter screen (AID 743213); note: nearly all actives have a fitted effect of over 50% in size
In short: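 Same-well viability: cells pre-incubated 5 h, dosed with compound plus 300 nM L165041, kept 17 h at 37 C, FRET substrate 2 h RT, then CellTiter-Glo 30 min RT and luminescence.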

[13] = molecular target: Peroxisome proliferator-activated receptor delta (Homo sapiens) (UniProt Q03181); test: qHTS assay to identify small molecule antagonists of the peroxisome proliferator-activated receptor delta (PPARd) signaling pathway (AID 743215; active = well fitted inhibition curve with a large enough effect in the signal ratio in the repeat runs, not every such curve was filed as active; the % refers to the signal ratio;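 note: cells stimulated with agonist L165041 at 300 nM final during compound exposure; series mostly up to about 62 µM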)
In short: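 Read-out is beta-lactamase FRET fluorescence, measured 2 h after substrate addition at room temperature. Beforehand, UAS-bla HEK293H cells carrying the PPARd reporter were exposed to compounds with L165041 at 300 nM final for 17 h at 37 C.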

[14] = qHTS assay to identify small molecule agonists of the farnesoid-X-receptor (FXR) signaling pathway - cell viability counter screen (AID 743218); note: nearly all actives have a fitted effect of over 45% in size
In short: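 HEK 293T FXR-bla cells; 5 h pre-incubation, 16 h compound exposure at 37 C; LiveBLAzer substrate 2 h RT, then CellTiter-Glo 30 min RT, luminescence.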

[15] = qHTS assay to identify small molecule antagonists of the farnesoid-X-receptor (FXR) signaling pathway - cell viability counter screen (AID 743221; active = well fitted cell-killing curve with a large enough effect in the repeat runs, not every such curve was filed as active; note: nearly all actives have a fitted effect of over 50% in size)
In short: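 Luminescence from CellTiter-Glo measures cytotoxicity in GeneBLAzer FXR-UAS-bla HEK 293T cells. Cells were exposed to compounds with 50 uM chenodeoxycholic acid (final) for 16 h at 37 C, in wells also used for the reporter readout.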

[16] = molecular target: Bile acid receptor (Homo sapiens) (UniProt Q96RI1); test: qHTS assay to identify small molecule antagonists of the farnesoid-X-receptor (FXR) signaling pathway (AID 743217; active = well fitted inhibition curve with a large enough effect in the signal ratio in the repeat runs, not every such curve was filed as active; the % refers to the signal ratio)
In short: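 HEK 293T FXR-UAS-bla, 5000 cells/well; compound + CDCA 50 uM final; 16 h, 37 °C; B/G FRET substrate 2 h RT; fluorescence.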

[17] = molecular target: Bile acid receptor (Homo sapiens) (UniProt Q96RI1); test: qHTS assay to identify small molecule agonists of the farnesoid-X-receptor (FXR) signaling pathway (AID 743220; active = well fitted activation curve with a large enough effect in the signal ratio in the repeat runs, not every such curve was filed as active; the % refers to the signal ratio)
In short: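 Beta-lactamase reporter under UAS control in GeneBLAzer FXR HEK 293T cells (5000/well) measured with LiveBLAzer FRET substrate after 2 h at room temperature. Compound exposure lasted 16 h at 37C.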

[18] = molecular target: Vitamin D3 receptor (Homo sapiens) (UniProt P11473); test: qHTS assay to identify small molecule agonists of the vitamin D receptor (VDR) signaling pathway (AID 743222; calls by dose curve)
In short: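 VDR-bla cells, 2,000/well; 4 h preincubation 37C; cpd (DMSO) 16 h; LiveBLAzer B/G substrate 2 h RT; fluorescence intensity read.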

[19] = molecular target: Vitamin D3 receptor (Homo sapiens) (UniProt P11473); test: qHTS assay to identify small molecule antagonists of the vitamin D receptor (VDR) signaling pathway (AID 743223; active = well fitted inhibition curve with a large enough effect in the signal ratio in the repeat runs, not every such curve was filed as active; the % refers to the signal ratio)
In short: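 Antagonist mode uses 1alpha,25-dihydroxyvitamin D3 at 3 nM final as stimulus. VDR-bla cells receive compounds in DMSO, incubate 16 h at 37C, then a beta-lactamase FRET substrate for 2 h at room temperature before fluorescence measurement.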

[20] = qHTS assay for small molecule agonists of the antioxidant response element (ARE) signaling pathway (AID 743202; active = well fitted activation curve with a large enough effect in the signal ratio in the repeat runs, not every such curve was filed as active; the % refers to the signal ratio)
In short: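 Agonist mode reporter screen: HepG2 cells with ARE-controlled beta-lactamase are incubated with test compounds for 16 h at 37 C, and beta-lactamase activity is measured as fluorescence of cleaved B/G FRET substrate.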
% is set by controls: 0 for no effect and ±100 for the full control effect.

Peroxisome proliferator-activated receptor gamma (Homo sapiens), sequence (P37231 whole entry, looked up): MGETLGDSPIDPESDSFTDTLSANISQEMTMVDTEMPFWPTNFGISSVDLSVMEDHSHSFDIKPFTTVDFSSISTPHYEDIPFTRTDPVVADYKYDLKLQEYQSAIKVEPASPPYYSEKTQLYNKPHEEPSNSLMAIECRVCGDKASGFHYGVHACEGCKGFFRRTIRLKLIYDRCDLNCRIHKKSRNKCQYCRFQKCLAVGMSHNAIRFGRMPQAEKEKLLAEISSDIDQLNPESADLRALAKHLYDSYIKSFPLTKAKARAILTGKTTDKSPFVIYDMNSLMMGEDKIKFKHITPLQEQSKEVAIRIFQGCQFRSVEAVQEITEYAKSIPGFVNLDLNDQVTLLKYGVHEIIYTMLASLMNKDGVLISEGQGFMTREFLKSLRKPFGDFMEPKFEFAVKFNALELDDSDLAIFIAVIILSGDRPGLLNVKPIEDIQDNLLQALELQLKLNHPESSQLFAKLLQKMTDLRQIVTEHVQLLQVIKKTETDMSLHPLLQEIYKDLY
Peroxisome proliferator-activated receptor delta (Homo sapiens), sequence (Q03181 whole entry, looked up): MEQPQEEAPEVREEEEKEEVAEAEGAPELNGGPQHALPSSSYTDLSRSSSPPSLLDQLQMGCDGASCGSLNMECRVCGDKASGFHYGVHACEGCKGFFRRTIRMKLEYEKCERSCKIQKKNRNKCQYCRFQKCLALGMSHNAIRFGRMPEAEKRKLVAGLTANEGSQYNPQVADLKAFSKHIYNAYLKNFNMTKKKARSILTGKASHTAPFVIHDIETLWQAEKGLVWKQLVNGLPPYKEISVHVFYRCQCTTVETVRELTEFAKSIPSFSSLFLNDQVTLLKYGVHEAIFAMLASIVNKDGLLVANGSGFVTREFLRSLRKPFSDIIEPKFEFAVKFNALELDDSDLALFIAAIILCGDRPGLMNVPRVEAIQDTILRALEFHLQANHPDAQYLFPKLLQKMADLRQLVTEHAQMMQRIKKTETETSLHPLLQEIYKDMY
Aryl hydrocarbon receptor (Homo sapiens), sequence (P35869 whole entry, looked up): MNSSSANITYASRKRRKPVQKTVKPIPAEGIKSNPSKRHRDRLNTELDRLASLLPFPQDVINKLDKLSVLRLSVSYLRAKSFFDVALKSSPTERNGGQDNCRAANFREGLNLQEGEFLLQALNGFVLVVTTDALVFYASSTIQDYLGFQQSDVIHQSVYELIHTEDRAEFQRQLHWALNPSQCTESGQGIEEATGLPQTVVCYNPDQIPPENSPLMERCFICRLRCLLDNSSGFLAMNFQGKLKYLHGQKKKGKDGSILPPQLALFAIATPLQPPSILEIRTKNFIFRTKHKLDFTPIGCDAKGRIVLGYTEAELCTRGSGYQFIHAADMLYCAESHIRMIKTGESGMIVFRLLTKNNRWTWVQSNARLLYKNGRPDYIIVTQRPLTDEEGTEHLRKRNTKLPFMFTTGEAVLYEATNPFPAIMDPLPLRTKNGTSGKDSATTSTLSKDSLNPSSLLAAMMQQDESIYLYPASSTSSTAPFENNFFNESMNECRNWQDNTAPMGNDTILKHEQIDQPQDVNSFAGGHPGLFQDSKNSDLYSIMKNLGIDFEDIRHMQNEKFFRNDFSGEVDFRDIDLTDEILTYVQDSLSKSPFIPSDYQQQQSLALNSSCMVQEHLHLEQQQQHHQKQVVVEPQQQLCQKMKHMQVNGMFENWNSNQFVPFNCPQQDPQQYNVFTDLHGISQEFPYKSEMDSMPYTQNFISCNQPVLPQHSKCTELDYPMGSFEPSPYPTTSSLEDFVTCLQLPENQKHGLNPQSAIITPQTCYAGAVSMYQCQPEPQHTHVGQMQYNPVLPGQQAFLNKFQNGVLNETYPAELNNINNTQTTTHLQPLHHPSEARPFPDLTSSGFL
Bile acid receptor (Homo sapiens), sequence (Q96RI1 whole entry, looked up): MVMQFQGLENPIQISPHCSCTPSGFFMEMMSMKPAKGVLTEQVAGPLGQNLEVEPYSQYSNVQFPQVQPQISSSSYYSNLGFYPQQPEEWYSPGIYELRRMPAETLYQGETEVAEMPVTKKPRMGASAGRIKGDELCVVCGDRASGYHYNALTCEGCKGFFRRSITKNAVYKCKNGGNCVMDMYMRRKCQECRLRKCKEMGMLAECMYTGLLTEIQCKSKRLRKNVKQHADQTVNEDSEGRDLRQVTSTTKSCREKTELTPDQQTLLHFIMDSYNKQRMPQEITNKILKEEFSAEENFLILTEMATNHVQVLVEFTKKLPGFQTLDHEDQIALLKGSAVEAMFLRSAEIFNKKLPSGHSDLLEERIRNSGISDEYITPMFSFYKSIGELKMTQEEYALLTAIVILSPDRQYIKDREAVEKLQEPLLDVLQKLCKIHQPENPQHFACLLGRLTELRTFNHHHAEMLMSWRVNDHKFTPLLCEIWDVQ
Vitamin D3 receptor (Homo sapiens), sequence (P11473 whole entry, looked up): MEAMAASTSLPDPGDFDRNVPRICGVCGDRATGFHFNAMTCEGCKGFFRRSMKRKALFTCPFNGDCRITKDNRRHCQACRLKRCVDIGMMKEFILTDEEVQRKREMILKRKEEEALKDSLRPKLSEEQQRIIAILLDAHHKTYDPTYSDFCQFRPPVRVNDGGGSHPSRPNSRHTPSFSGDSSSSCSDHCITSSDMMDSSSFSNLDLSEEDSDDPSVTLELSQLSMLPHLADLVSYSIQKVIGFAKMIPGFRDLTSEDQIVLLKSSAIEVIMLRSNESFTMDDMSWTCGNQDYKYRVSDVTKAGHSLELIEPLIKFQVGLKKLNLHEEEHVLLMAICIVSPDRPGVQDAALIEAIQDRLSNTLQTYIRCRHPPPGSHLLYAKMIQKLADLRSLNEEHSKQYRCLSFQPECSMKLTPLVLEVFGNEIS

CC(=O)O[C@H](CC(=O)[O-])C[N+](C)(C)C
inactive: Potency [1] | Potency [2] | Potency [3] | outcome [4] | outcome [5] | Potency [6] | outcome [7] | outcome [8] | outcome [9] | Potency [10] | outcome [11] | Potency [12] | outcome [13] | outcome [14] | Potency [15]

O=C(O)c1ccccc1S
inactive: Potency [1] | Potency [2] | Potency [3] | outcome [4] | outcome [5] | Potency [6] | outcome [7] | outcome [8] | outcome [9] | Potency [10] | outcome [11] | Potency [12] | outcome [13] | outcome [16] | outcome [14] | outcome [17] | Potency [15] | outcome [18]

CCCC(C)C(=O)O (configuration not stated)
inactive: Potency [1] | Potency [2] | Potency [3] | outcome [4] | outcome [5] | Potency [6] | outcome [7] | outcome [9] | Potency [10] | outcome [11] | outcome [16] | outcome [14] | outcome [17] | Potency [15] | outcome [18] | outcome [19]

FC(F)(F)C(F)(F)C(F)(F)C(F)(F)C(F)(F)C(F)(F)C(F)(F)C(F)(F)C(F)(F)C(F)(F)F
inactive: activity change, negative = cytotoxicity [1] 5.22% [at 8.47 µM] | activation [2] 0.197% [at 8.47 µM] | viability change, negative = cytotoxic [3] 24.8% [at 8.47 µM] | activation [4] -0.797% [at 7.08 µM] | ratio activity, negative = inhibition [5] -8.26% [at 5.95 µM] | activity change, negative = cytotoxicity [6] 1.8% [at 5.95 µM] | activation [20] 0.659% [at 8.36 µM] | viability change, negative = cytotoxic [7] 0.46% [at 8.36 µM] | activity change, negative = cytotoxicity [8] 3.17% [at 5.95 µM] | activation [9] 2.05% [at 5.95 µM] | activity change, negative = cytotoxicity [10] 5.8% [at 5.95 µM] | viability change, negative = cytotoxic [12] -11.7% [at 6.26 µM] | viability change, negative = cytotoxic [14] 1.72% [at 5.95 µM] | activity change, negative = cytotoxicity [15] 9.95% [at 5.95 µM] | activity change, negative = inhibition [19] -8.47% [at 6.95 µM]

CCCc1ccccc1O
inactive: Potency [1] | Potency [2] | Potency [3] | outcome [4] | outcome [5] | Potency [6] | outcome [7] | outcome [8] | Potency [10] | Potency [12] | outcome [14] | Potency [15] | outcome [18] | outcome [19]

NC(N)=NS(=O)(=O)c1ccc(N)cc1
inactive: Potency [1] | Potency [2] | Potency [3] | outcome [4] | outcome [5] | Potency [6] | outcome [7] | outcome [8] | outcome [9] | Potency [10] | outcome [11] | Potency [12] | outcome [13] | outcome [16] | outcome [14] | outcome [17] | Potency [15]

O=C1OC(=O)c2cc([N+](=O)[O-])ccc21
inactive: Potency [1] | Potency [2] | Potency [3] | outcome [4] | outcome [5] | Potency [6] | outcome [7] | outcome [8] | outcome [9] | Potency [10] | outcome [11] | Potency [12] | outcome [13] | outcome [14] | Potency [15] | outcome [19]

CC(=O)c1ccc(C)cc1
inactive: Potency [1] | Potency [2] | Potency [3] | outcome [4] | outcome [5] | Potency [6] | outcome [7] | outcome [8] | outcome [9] | Potency [10] | outcome [11] | Potency [12] | outcome [13] | outcome [14] | Potency [15] | outcome [19]

CC(=O)OC(C)(C)C
inactive: Potency [1] | Potency [2] | Potency [3] | outcome [4] | outcome [5] | Potency [6] | outcome [7] | outcome [8] | outcome [9] | Potency [10] | outcome [11] | Potency [12] | outcome [13] | outcome [14] | Potency [15]
